PubChem BioAssay (NCI)
About 83,000 compounds went through this panel and 20% of them were active in at least one assay; those are over-represented in the sample as a whole.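 Percent growth is the endpoint: 0 to 100 indicates growth inhibition (40 means 60% inhibition), 0 means no net growth, and negative values indicate cell death.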 Active and inactive are the calls of the source.

These compounds were tested on T-47D breast (assay: NCI-60 one-dose screen, 48 h (100 = growth as untreated, 0 = no growth, -100 = all killed)). Details: 10 µM.
Procedure: Growth inhibition of the T-47D human tumor cell line is measured as a screen for anti-cancer activity. Cells are grown in 96 well plates and exposed to the test compound for 48 hours. Compounds are tested at a single concentration, which is 10^-5 M for most compounds. The reported endpoint is percent growth (GI% or GIPRCNT), where numbers from 0 - 100% represent growth inhibition, and numbers from -100% - 0 represent cell death. For example, a value of 40 represents 60% growth inhibition. A value of 0 means no net growth occurred over the course of the experiment. A value of -40 indicates 40% of cells at the beginning of the experiment died by the end of the experiment. A value of -100 means all cells are dead at the end of the experiment.
NCI-60 Human Tumor Cell Lines Screen was performed using the standard one-dose NCI protocol, which is described in more detail at https://dtp.cancer.gov/discovery_development/nci-60/default.htm.
Compounds with GIPRCNT values below 10 were considered active. Activity score was based on GIPRCNT using the following formula: […]
Score is 0 for GIPRCNT values of 100 or above, 50 for GIPRCNT values of 0, and 100 for GIPRCNT values of -100.

Structure (SMILES)	growth
COc1cc(C2CC(c3ccc(Oc4ccc(Cl)cc4)cc3)=NN2c2nc(-c3ccc(Cl)cc3)c(C#N)c(N3CCOCC3)n2)cc(OC)c1OC (stereo not given)	91.8% (inactive)
O=C(c1ccc(Cl)cc1)C(c1c[nH]c2ccccc12)c1c[nH]c2ccccc12	-30.6% (active)
C#C[C@]1(O)CC[C@H]2[C@@H]3CC=C4c5sc(Nc6ccc(N(C)C)cc6)nc5CC[C@]4(C)[C@H]3CC[C@@]21C	28.6% (inactive)
Cn1cc(/C=C(/SS/C(=C/c2cn(C)c3cccc(C(=O)O)c23)C(=O)O)C(=O)O)c2c(C(=O)O)cccc21	101% (inactive)
CC1[C@H]2[C@H](C[C@H]3[C@@H]4CC=C5c6sc(Nc7cccc(Cl)n7)nc6CC[C@]5(C)[C@H]4CC[C@@]32C)O[C@]12CC[C@@H](C)CO2 (stereo not given in full)	68% (inactive)
COc1ccc(C(=O)COc2ccc(NC(=O)Nc3ccc(Cl)c(C(F)(F)F)c3)cc2)cc1	12.5% (inactive)
COc1ccc(C(=O)COc2ccc(NC(=O)Nc3ccccc3)cc2)cc1	65.6% (inactive)
COc1cc(C2CC(c3ccccc3)=Nc3c(N)nc(N)nc3N2)ccc1Oc1nc(NCCO)nc(N2CCOCC2)n1 (stereo not given)	90% (inactive)
Fc1ccc(-c2csc(Nc3cccc(Nc4nc(-c5ccc(F)cc5)cs4)c3)n2)cc1	7.43% (active)
Cn1cc(-c2nnc(N)nc2-c2c[nH]c3ccc(F)cc23)c2cc(Br)cnc21	44.1% (inactive)
COc1ccccc1-n1cc(C#N)c(N)c1C(=O)c1ccc(Cl)cc1Cl	28.5% (inactive)
O=C(CSc1nc2ccccc2c(=O)n1-c1ccc(Cl)cc1)Nc1ccc(-c2nc3ccc([N+](=O)[O-])cc3[nH]2)cc1	6.69% (active)
O=C(Nc1ccc(OCc2ccc(Cl)cc2)cc1)Nc1ccc(Cl)c(C(F)(F)F)c1	3.95% (active)
COc1ccc2[nH]cc(-c3nc(N)nnc3-c3cn(C)c4ncc(Br)cc34)c2c1	48.5% (inactive)
Cc1cc(N=C2NC(=O)/C(=C/c3cc(C(C)(C)C)c(O)c(C(C)(C)C)c3)S2)n[nH]1	3.32% (active)
Cc1ccc2c(c1)C(=O)/C(=C/c1ccc([N+](=O)[O-])cc1)S2	86.3% (inactive)
C#C[C@]1(O)CC[C@H]2[C@@H]3CC=C4c5sc(Nc6ccc(C(F)(F)F)cn6)nc5CC[C@]4(C)[C@H]3CC[C@@]21C	8.97% (active)
COc1ccc(C2c3sc4ccc(C)cc4c3Oc3nc(N)nc(N)c32)cc1 (stereo not given)	61.3% (inactive)
CC1(C)CC[C@]2(C(=O)O)CC[C@]3(C)C(=CCC4[C@@]5(C)C[C@@H](O)[C@@H]6OC(c7cccc(F)c7)OC[C@@]6(C)C5CC[C@]43C)C2C1 (stereo not given in full)	38.9% (inactive)
COc1ccc(C2OC[C@@]3(C)C4CC[C@]5(C)C(CC=C6C7CC(C)(C)CC[C@]7(C(=O)O)CC[C@]65C)[C@@]4(C)C[C@@H](O)[C@@H]3O2)cc1 (stereo not given in full)	88.5% (inactive)

Structure (SMILES)	growth
O=C1NC2C=CC=CC2/C1=C1/SC(=S)N(C2CC(=O)N(c3ccc(Br)cc3)C2=O)C1=O (stereo not given)	82.9% (inactive)
COC(=O)CNC(=O)COc1c(OC)c(OC)cc2oc(-c3cccc(C(=O)Nc4ccc(Cl)cc4)c3)cc(=O)c12	37.9% (inactive)
Fc1ccc(/C=C/c2nc3ccccc3n3c(-c4ccc(Cl)cc4)nnc23)cc1	60.9% (inactive)
O=C(CSc1nc2ccccc2c(=O)n1-c1ccc(Cl)cc1)Nc1ccc(-c2nc3ccccc3[nH]2)cc1	-68.5% (active)
COc1ccc(Cc2nn(CC(=O)N/N=C/c3ccc(Br)cc3)c(=O)c3c(C)noc23)cc1	-1.9% (active)
CC(C)(C)c1cc(/C=C2\S/C(=N/c3ncn[nH]3)NC2=O)cc(C(C)(C)C)c1O	10.3% (inactive)
O=C1NC(=S)S/C1=C\c1cn(-c2ccccc2)nc1-c1ccc([N+](=O)[O-])cc1	6.73% (active)
CCOc1ccc(/C=N/NC(=O)Cn2nc(Cc3ccc(OC)cc3)c3onc(C)c3c2=O)cc1	16.3% (inactive)
CCOC(=O)C1=C(N)N(c2ccc(C)cc2)C2=C(C(=O)CC(C)(C)C2)C1c1ccccc1Br (stereo not given)	69.6% (inactive)
Cn1cc(-c2cc(N)n3nc(-c4cn(C)c5ccccc45)cc3n2)c2cc(F)ccc21	-50.1% (active)
O=C1S/C(=C\c2ccc([N+](=O)[O-])cc2)C(=O)N1CCN1CCCCC1	95.6% (inactive)
Cn1cc(-c2nnc(N)nc2-c2c[nH]c3ccccc23)c2cc(Br)cnc21	29.4% (inactive)
C#CCOc1cc(N(CC)CC)ccc1C(C(=O)NC(C)(C)C)N(C(=O)C1CCc2cc(F)ccc2O1)c1ccc(F)cc1F (stereo not given)	37.4% (inactive)
O=C(c1ccc(F)cc1)C(c1c[nH]c2ccccc12)c1c[nH]c2ccccc12	63.9% (inactive)
COc1ccc(Cc2nn(CC(=O)N/N=C/c3ccc([N+](=O)[O-])cc3)c(=O)c3c(C)noc23)cc1	73.5% (inactive)
O=C(CN1CCN(c2ncnc3c2cnn3-c2ccccc2)CC1)Nc1ccc(Cl)cc1	26.7% (inactive)
Cn1cc(-c2nc(N)nnc2-c2c[nH]c3ccccc23)c2cc(Br)cnc21	65.2% (inactive)
CC1(C)CC(=O)C2=C(C1)N(Cc1ccc(C(=O)O)cc1)C1=C(C(=O)CC(C)(C)C1)C2c1ccc(Cl)cc1	91.9% (inactive)
Nc1nnc(-c2c[nH]c3ncc(Br)cc23)c(-c2c[nH]c3ccc(Br)cc23)n1	37.4% (inactive)
O=C(Nc1ccc(OCC(=O)c2ccc(Cl)cc2)cc1)Nc1ccc(Cl)c(C(F)(F)F)c1	6.1% (active)
